# This is a sample that favours compounds with a hit; in the whole collection about 2.3% have one here.
# TWEAK-Fn14 inh: blocks TWEAK-Fn14 interaction in a reporter cell assay; inhibition, % at 10 µM; TWEAK-stimulated Fn14 reporter cells, luciferase luminescence, 8 h; actives 2% (n = 360,000); AID 1159606; in the data active = inhibition above about 50%
# LGR2 inh: inhibitors of bursicon-induced Drosophila LGR2 receptor cAMP signaling. HEK293 LGR2, CRE-luciferase, bursicon-stimulated, 4 h. inhibition, % at 9.99 µM. actives 0.35% (n = 380,000). AID 720647;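 active = drop in luminescence signal, shown as inhibition above about 50% in the replicate tests, limit read from the data, passing the limit was not always enough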;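 also: agonist challenge used bursicon conditioned medium at about half maximal strength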
# hiPSC survival: hiPSC single-cell survival enhancement; ATPlite luminescence; 100% = ROCK inhibitor wells, 0% = DMSO; survival enhancement, % at 20 µM; actives 0.044% (n = 360,000); AID 602274; in the data active = survival enhancement above about 18%;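 also: cells exposed to compounds for 16 hours before the ATP read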
# CF NFkB inh: cystic fibrosis NF-kB activation inhibition; AID 588850; inhibition, % at 5 µM; KKLEB NF-kB-GFP reporter, PAF-induced, GFP fluorescence overnight; actives 0.86% (n = 360,000);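 active = at least 50% inhibition at 5 µM, scaled per plate between neutral and stimulator controls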;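 also: PAF is a Pseudomonas aeruginosa culture filtrate used as stimulus; plate controls were PAF-stimulated DMSO wells for no effect and unstimulated DMSO wells for full effect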
# KKLEB cytotox: counter-screen for CF NF-kB inhibitors: cytotoxicity. KKLEB CF airway cells viability, ATPlite luminescence, overnight; hits give low values; cells stimulated with P. aeruginosa culture filtrate. activity change (cytotoxicity), % at 5 µM. actives 0.36% (n = 360,000). AID 602141;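 active = corrected activity change at or below -50% at 5 µM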
# HIF-2a inh: inhibitors of HIF-2a | actives 0.72% (n = 360,000) | 786-0 RCC cells HIF-2a reporter, luciferase luminescence, overnight | inhibition, % at 18.8 µM | AID 624352;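 active = inhibition of the luminescence signal of 40% or more relative to plate controls, in a single-dose primary screen at 18.75 µM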
# Mdm2 MdmX conf: confirmation of inhibitors of human Mdm2/MdmX interaction, set 2 | inhibition, % at 8 µM | SaOS-2 split-luciferase Mdm2/MdmX complementation, luminescence | shares compounds with HIF-2a inh | actives 99% (n = 740);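 active = mean inhibition of the luminescence signal across two replicates at or above 26 percent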
# HIF-2a conf: HIF-2a inhibition, single concentration confirmation | shares compounds with HIF-2a inh | 786-0 RCC cells, HIF-2a luciferase reporter luminescence, overnight | inhibition, % at 18.8 µM | actives 56% (n = 1,800) | AID 651580;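 active = mean inhibition across four replicates of at least 40 percent at the single tested concentration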
# HIF-1a counter: inhibits HIF-1a reporter, a counter-screen for HIF-2a inhibitors; shares compounds with HIF-2a inh; MiaPaCa-2 HIF-1a luciferase reporter, desferoxamine, overnight; inhibition, % at 18.8 µM; actives 72% (n = 1,800);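 active = mean inhibition of the reporter signal across four replicates at the single tested dose of 50% or more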
# Starred values were filed as active, the others as inactive; x = not tested or not shown.
SMILES,TWEAK-Fn14 inh,LGR2 inh,hiPSC survival,CF NFkB inh,KKLEB cytotox,HIF-2a inh,HIF-2a conf,HIF-1a counter,others
CC(C)(C)c1ccc(C(=O)O/N=C(\N)c2ccccn2)cc1,103*,102*,0,47,-38,82*,85*,84*,
C[C@@H]1CCCCO[C@@H](CN(C)C(=O)c2ccccc2)[C@@H](C)CN([C@@H](C)CO)C(=O)c2cc(NC(=O)Cc3ccccc3)ccc2O1,x,-6,x,x,x,x,x,x,
C[C@@H]1CCCCO[C@H](CN(C)C(=O)Nc2ccccc2)[C@H](C)CN([C@@H](C)CO)C(=O)c2cc(NC(=O)Nc3cccc4ccccc34)ccc2O1,x,8,x,x,x,x,x,x,
Cc1cc(C(=O)Nc2cccc(C(=O)O)c2)oc1C,22,x,-2,6,-3,81*,78*,-15,
Cc1nn(CCCC(=O)Nc2cc(Oc3ccc(F)cc3)cc([N+](=O)[O-])c2)c(C)c1[N+](=O)[O-],8,10,0,-33,3,21,x,x,
COc1ccc(NC(=O)N(C)C[C@@H]2Oc3c(NS(=O)(=O)c4ccccc4)cccc3C(=O)N([C@H](C)CO)C[C@H]2C)cc1,x,-9,x,x,x,x,x,x,
CC=Cc1ccc2n(c1=O)C[C@@H]1[C@@H](CO)[C@H](C(=O)NCC(F)(F)F)[C@H]2N1C(=O)C1CCCC1 (mixture of isomers),x,1,x,x,x,x,x,x,
CN(C(=O)CSc1cccc[n+]1[O-])c1ccccc1,-7,2,1,10,10,0,x,x,
COC(=O)c1c(NC(=O)c2nc3ccccc3s2)sc2c1CC(C)(C)NC2(C)C,-68,12,0,34,-32,23,x,x,Mdm2 MdmX conf=93*
CCC(=O)Nc1cccc(C(=O)c2ccc(C)c(C)c2)c1,2,-35,0,-3,-7,45*,65*,15,
CCN(CC)S(=O)(=O)c1cc(NC(=O)Cn2ncc(Cl)c(Cl)c2=O)ccc1C,98*,25,9,89*,-66*,97*,48*,104*,Mdm2 MdmX conf=103*
Cc1ccc(-n2ncc(Br)c(Br)c2=O)cc1,78*,x,-4,69*,-36,92*,99*,102*,
COc1ccc(NC(=O)N(C)C[C@@H]2OCCCC[C@H](C)Oc3ccc(NC(=O)c4ccccc4)cc3C(=O)N([C@@H](C)CO)C[C@@H]2C)cc1,x,6,x,x,x,x,x,x,
Cc1ccc(S(=O)(=O)N2CCCCC2)cc1NC(=O)Cn1ncc(Cl)c(Cl)c1=O,100*,54*,-5,104*,-89*,94*,99*,104*,Mdm2 MdmX conf=103*
C[C@@H]1CN([C@H](C)CO)S(=O)(=O)c2ccc(C#Cc3ccc(F)cc3)cc2O[C@@H]1CN(C)S(=O)(=O)c1ccc(F)cc1,x,14,x,x,x,x,x,x,
Cc1cc(-c2ccc(C)c(S(=O)(=O)NCc3cccc(Br)c3)c2)on1,-12,14,0,-4,1,11,x,x,
CCOc1ccc(S(=O)(=O)NCCSCc2ccco2)cc1,11,1,-2,-1,1,7,x,x,
CCN(CC)Cc1c(O)ccc2c([N+](=O)[O-])c(C)n(-c3ccc(OC)cc3)c12,74*,x,-3,82*,-23,25,x,x,Mdm2 MdmX conf=84*
O=[N+]([O-])c1cnc(Sc2ccncn2)c([N+](=O)[O-])c1,-1,-14,-2,-8,-2,5,x,x,
COc1cc(OC)c2c(-c3cccc(-c4ccc(OC)c(F)c4)c3)cc(=O)oc2c1,-26,-27,-4,46,-12,-32,x,x,
C[C@@H]1CN([C@H](C)CO)C(=O)c2cc(NC(=O)Cc3ccccc3)ccc2O[C@@H](C)CCCCO[C@@H]1CN(C)C(=O)c1ccncc1,x,5,x,x,x,x,x,x,
C[C@H](CO)N1C[C@H](C)[C@H](CN(C)C)Oc2ccc(NS(=O)(=O)c3ccccc3)cc2C1=O,x,9,x,x,x,x,x,x,
O=C(C[C@@H]1C=C[C@H](NS(=O)(=O)c2ccc(F)cc2)[C@@H](CO)O1)NCc1ccccc1F,x,-14,x,x,x,x,x,x,
COCC(C)n1c(C)cc(C(=O)COC(=O)c2cc(=O)[nH]c3ccccc23)c1C (stereo not drawn),88*,3,-1,4,-3,43*,45*,36,
O=c1c(Br)c(Br)cnn1-c1ccccc1,93*,5,0,90*,-85*,96*,99*,107*,
